One assay has as its target THRA (gene 7067) (UniProt P10827). As to the kind of experiment: TOX21_TRA_COA_Agonist_Followup_ratio: Tox21 Thyroid Hormone Receptor alpha Agonism through Coactivator Recruitment Follow-Up Assay, Ratio (AID 2283948; active = hit-call score of the fitted dose curve at least 0.9, where 1 is the maximum; inactive = score below 0.9). The method, boiled down: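 First, compound was incubated with 2.5 nM GST-TRα LBD in 0.10% BSA. Next, 200 nM fluorescein-SRC-2 and 2 nM Tb-anti-GST antibody were added. Finally, the 520:495 nm ratio was normalized to DMSO and T3 controls.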

In assay [1] the target is PGR (gene 5241) (UniProt P06401). In words: TOX21_PR_BLA_Followup_Antagonist_ratio: Tox21 HEK293 Progesterone Receptor (PR) Antagonism Beta-lactamase Follow-Up Assay, Ratio (AID 2283934). The method, boiled down:
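PR-UAS-bla HEK293T cells in medium with 2% charcoal-stripped FBS were treated with compounds plus 1 nM (final) promegestone (R5020) for 16 hr at 37C. LiveBLAzer B/G FRET substrate was then added for 2 h at room temperature; signal is cleaved/uncleaved substrate ratio versus DMSO.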

Assay [2] in a line: TOX21_PR_BLA_Followup_Agonist_viability: Viability Assessment in the Tox21 HEK293 Progesterone Receptor (PR) Agonism Beta-lactamase Follow-Up Assay (AID 2283935).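 Note: signal loss means lower viability so actives are cytotoxic.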 The method, boiled down: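 PR-UAS-bla HEK293T cells in 2% charcoal-stripped FBS medium, compound added after 6 hr plating, 16 hr at 37C/5% CO2. After bla FRET read, CellTiter-Glo added; luminescence read after 30 min at room temperature; signal loss marks cytotoxicity.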

Assay [3] in a line: TOX21_PR_BLA_Followup_Antagonist_viability: Viability Assessment in the Tox21 HEK293 Progesterone Receptor (PR) Antagonism Beta-lactamase Follow-Up Assay (AID 2283936).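 Note: hits lower the luminescence signal meaning cytotoxicity.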 The method, boiled down:
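PR-UAS-bla HEK293T cells (3,000/well, 2% charcoal-stripped FBS) given compound plus R5020 agonist, 16 h at 37C. CellTiter-Glo added after bla read, 30 min at room temperature; luminescence loss indicates cytotoxicity.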

Assay [4] can be described thus: TOX21_PR_LUC_Followup_Antagonist_viability: Viability Assessment in the Tox21 HEK293 Progesterone Receptor (PR) Antagonism Luciferase Follow-Up Assay (AID 2283940). The method, boiled down:
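HEK293-PR-A-luc cells, precultured 5 days in assay medium with 10% charcoal-stripped FBS, were seeded at 3,000 cells/well, treated with compounds in DMSO for 16 h at 37C, and viability was read as cellular ATP by CellTiter-Glo luminescence.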

Assay [5] can be described thus: TOX21_PR_LUC_Followup_Agonist_viability: Viability Assessment in the Tox21 HEK293 Progesterone Receptor (PR) Agonism Luciferase Follow-Up Assay (AID 2283941).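 Note: loss of signal means cytotoxicity so actives lower viability.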 The method, boiled down:
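HEK293-PR-A-luc cells, pre-cultured 5 days in 10% charcoal-stripped FBS, were seeded at 3,000 cells/well, rested 5 h at 37C, then given compound in DMSO for 16 h at 37C. Cellular ATP was read by CellTiter-Glo luminescence; signal loss indicates cytotoxicity.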

The target in assay [6] is PGR (gene 5241) (UniProt P06401). As to the kind of experiment: TOX21_PR_LUC_Followup_Antagonist: Tox21 HEK293 Progesterone Receptor (PR) Antagonism Luciferase Follow-Up Assay (AID 2283938).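 Note: curve fitted upward as signal gain over DMSO baseline despite antagonist label.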 The method, boiled down:
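A follow-up to the PR bla screen using HEK293-PR-A-luc cells, multiplexed with cell viability to flag cytotoxicity. Reporter luminescence after 16 h compound exposure was analysed relative to DMSO.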

The target is the same in assay [7]. In words: TOX21_PR_BLA_Followup_Agonist_ratio: Tox21 HEK293 Progesterone Receptor (PR) Agonism Beta-lactamase Follow-Up Assay, Ratio (AID 2283933). The method, boiled down:
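PR-UAS-bla HEK293T cells (GAL4-UAS beta-lactamase reporter) in medium with 2% charcoal-stripped FBS received compounds after 6 hr at 37C, then incubated 16 hr. LiveBLAzer FRET substrate added, 2 hr room temperature; cleaved/uncleaved (ch2/ch1) ratio fitted upward versus DMSO.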

For assay [8] the target is unchanged. As to the kind of experiment: TOX21_PR_LUC_Followup_Agonist: Tox21 HEK293 Progesterone Receptor (PR) Agonism Luciferase Follow-Up Assay (AID 2283937; active = hit-call score of the fitted dose curve at least 0.9, where 1 is the maximum; inactive = score below 0.9). The method, boiled down:
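HEK293-PR-A-luc cells, pre-cultured 5 days in medium with 10% charcoal-stripped FBS, were seeded at 3,000 cells/well, rested 5 h at 37C, then exposed to compounds 16 h at 37C; luciferase read by ONE-Glo luminescence after 30 min.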

Assay [9] deals with Thyroid hormone receptor alpha (Rattus norvegicus) + Thyroid hormone receptor beta (Rattus norvegicus) (UniProt P18113+P63059). As to the kind of experiment: TOX21_TR_LUC_GH3_Agonist_Followup: Tox21 GH3 Thyroid Hormone Receptor Agonism Luciferase Follow-Up Assay (AID 2283939). The method, boiled down: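 Rat GH3 cells (1,500/well) in serum-free assay medium, treated with 15-point series, 92 uM to 5 nM final, for 24 h at 37C. Luciferase via ONE-Glo luminescence; gain of signal fitted against DMSO, T3 positive control.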
Chain of Thyroid hormone receptor alpha (Rattus norvegicus) + Thyroid hormone receptor beta (Rattus norvegicus) (P63059 whole entry, looked up): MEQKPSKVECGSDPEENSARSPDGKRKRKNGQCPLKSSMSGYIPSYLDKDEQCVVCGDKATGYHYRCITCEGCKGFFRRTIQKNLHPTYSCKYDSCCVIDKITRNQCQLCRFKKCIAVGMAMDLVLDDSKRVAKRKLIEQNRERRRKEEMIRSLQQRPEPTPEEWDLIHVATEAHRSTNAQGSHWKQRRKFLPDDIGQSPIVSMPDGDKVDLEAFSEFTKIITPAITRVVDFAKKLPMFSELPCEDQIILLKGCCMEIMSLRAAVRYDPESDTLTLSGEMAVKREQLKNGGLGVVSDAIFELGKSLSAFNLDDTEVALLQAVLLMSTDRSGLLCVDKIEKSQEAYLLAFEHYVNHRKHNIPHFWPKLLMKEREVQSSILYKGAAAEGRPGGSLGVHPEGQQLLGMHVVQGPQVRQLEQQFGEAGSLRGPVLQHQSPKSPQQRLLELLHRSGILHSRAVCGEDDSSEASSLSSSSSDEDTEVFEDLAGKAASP
Chain of Thyroid hormone receptor alpha (Rattus norvegicus) + Thyroid hormone receptor beta (Rattus norvegicus) (P18113 whole entry, looked up): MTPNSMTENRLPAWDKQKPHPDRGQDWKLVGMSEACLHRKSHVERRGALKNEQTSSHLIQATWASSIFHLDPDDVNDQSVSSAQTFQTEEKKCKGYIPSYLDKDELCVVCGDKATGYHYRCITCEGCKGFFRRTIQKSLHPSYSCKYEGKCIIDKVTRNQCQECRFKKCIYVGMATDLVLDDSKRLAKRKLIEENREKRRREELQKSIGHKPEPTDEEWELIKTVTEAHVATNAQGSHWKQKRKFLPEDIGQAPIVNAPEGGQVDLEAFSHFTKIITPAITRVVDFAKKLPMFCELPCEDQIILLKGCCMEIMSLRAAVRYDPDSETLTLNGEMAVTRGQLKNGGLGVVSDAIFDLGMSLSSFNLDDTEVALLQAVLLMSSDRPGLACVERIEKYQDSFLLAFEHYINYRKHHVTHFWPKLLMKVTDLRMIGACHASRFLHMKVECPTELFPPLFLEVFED

The values that follow come from PubChem BioAssay (EPA / NIEHS).

Inconclusive results are not listed. Activity calls are given as the source filed them. Rule for the calls, unless noted: active = hit-call score of the fitted dose curve at least 0.9, where 1 is the maximum; inconclusive = response in the unintended direction; inactive = score below 0.9.

Chain of THRA (gene 7067) (P10827 whole entry, looked up, the tested form may be a part): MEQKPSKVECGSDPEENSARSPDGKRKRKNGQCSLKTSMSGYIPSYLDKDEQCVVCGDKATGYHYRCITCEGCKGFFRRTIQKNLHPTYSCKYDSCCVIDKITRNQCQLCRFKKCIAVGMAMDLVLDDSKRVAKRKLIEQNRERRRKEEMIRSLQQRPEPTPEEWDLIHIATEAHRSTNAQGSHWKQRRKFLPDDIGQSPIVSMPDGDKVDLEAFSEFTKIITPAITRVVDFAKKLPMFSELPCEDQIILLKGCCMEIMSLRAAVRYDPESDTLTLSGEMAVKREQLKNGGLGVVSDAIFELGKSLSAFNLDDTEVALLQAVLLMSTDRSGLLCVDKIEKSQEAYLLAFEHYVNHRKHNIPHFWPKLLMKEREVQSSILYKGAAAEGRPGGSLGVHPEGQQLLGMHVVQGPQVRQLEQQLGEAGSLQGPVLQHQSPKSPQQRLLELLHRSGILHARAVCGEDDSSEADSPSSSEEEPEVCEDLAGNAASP
Chain of PGR (gene 5241) (P06401 whole entry, looked up): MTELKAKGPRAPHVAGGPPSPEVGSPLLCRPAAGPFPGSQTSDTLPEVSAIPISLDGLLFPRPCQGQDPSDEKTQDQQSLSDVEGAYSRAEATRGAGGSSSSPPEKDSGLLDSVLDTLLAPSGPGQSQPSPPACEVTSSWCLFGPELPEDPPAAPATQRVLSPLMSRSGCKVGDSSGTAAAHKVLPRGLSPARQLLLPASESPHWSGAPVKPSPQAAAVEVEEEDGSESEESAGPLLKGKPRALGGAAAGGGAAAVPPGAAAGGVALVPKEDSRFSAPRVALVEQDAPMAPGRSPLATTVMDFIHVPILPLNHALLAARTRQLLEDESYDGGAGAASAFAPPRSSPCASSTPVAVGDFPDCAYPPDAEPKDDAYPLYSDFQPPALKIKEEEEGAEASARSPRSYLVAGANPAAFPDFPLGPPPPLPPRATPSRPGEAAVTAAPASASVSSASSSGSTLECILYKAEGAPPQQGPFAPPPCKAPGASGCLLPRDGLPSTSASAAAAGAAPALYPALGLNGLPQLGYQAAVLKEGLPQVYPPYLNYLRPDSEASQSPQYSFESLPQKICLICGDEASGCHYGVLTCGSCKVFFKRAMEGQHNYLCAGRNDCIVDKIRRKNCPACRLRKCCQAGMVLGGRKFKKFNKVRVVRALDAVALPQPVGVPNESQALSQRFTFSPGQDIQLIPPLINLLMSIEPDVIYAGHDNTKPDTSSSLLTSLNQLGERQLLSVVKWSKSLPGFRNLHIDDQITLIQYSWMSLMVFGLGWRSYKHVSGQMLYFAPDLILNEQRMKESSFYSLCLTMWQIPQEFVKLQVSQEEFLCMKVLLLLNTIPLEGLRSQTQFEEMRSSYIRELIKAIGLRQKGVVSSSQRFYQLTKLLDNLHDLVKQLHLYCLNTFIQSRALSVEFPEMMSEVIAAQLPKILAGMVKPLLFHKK

On to `CC(C)(OO)c1ccccc1`, for which, in the assay with THRA (gene 7067), the outcome was inactive.

For the molecule `C[C@]12CCC(=O)C[C@@H]1CC[C@@H]1[C@@H]2CC[C@]2(C)[C@@H](O)CC[C@@H]12`, the outcome (in the assay with PGR (gene 5241) [1]; in [2]; in assay [3]; in assay [4]; in assay [5]) was inactive.

A word on the AC50: it is the concentration giving half of the maximal activity seen. As to `Nc1ccc(-c2ccc(N)c(Cl)c2)cc1Cl`, the AC50 in the assay with PGR (gene 5241) [1] is 5.01 µM (active); with PGR (gene 5241) [6], 6.09 µM (active). Also, the outcome in assay [2], in assay [3], in [4] and in [5] was inactive.

Consider `Clc1ccc(C2(Cn3cncn3)CC(Br)CO2)c(Cl)c1` (configuration not stated), for which the AC50 with PGR (gene 5241) [1] was 37.7 µM (active); with PGR (gene 5241) [6], 46.1 µM (active). The molecule was classed as inactive in assay [2], in [3], in [4] and in assay [5].

Regarding `CC12CC1(C)C(=O)N(c1cc(Cl)cc(Cl)c1)C2=O` (configuration not stated), the outcome (with PGR (gene 5241) [7]; with PGR (gene 5241) [1]; in assay [2]; with PGR (gene 5241) [8]; with PGR (gene 5241) [6]; in [4]) was inactive. For the same molecule, the molecule was classed as inactive in assay [5].

Consider `C[C@H]1CCCC(=O)CCC/C=C/c2cc(O)cc(O)c2C(=O)O1`, for which, in the assay with PGR (gene 5241) [1], the AC50 was 14.4 µM (active). Besides, the result (in assay [2]; in assay [3]; in the assay with PGR (gene 5241) [8]; with PGR (gene 5241) [6]; in assay [4]; in assay [5]) was inactive.

As for `CC1(C)CCC(Cc2ccc(Cl)cc2)C1(O)Cn1cncn1` (configuration not stated), the AC50 with PGR (gene 5241) [1] was 16.8 µM (active); in the assay with PGR (gene 5241) [6], 21.6 µM (active). For the same molecule, the call in assay [2], in assay [3], in assay [4] and in [5] was inactive.

Consider `CC(C)C1CCC(Cc2ccc(Cl)cc2)C1(O)Cn1cncn1` (configuration not stated), for which the AC50 in the assay with PGR (gene 5241) [1] was 15.8 µM (active); in assay [2], 75.5 µM (active); with PGR (gene 5241) [6], 22 µM (active). The outcome in assay [3], in assay [4] and in [5] was inactive.

As to `O=C1C2(Cl)C3(Cl)C4(Cl)C(Cl)(Cl)C5(Cl)C3(Cl)C1(Cl)C5(Cl)C24Cl` (configuration not stated), the outcome (in the assay with PGR (gene 5241) [7]; in assay [3]; in the assay with PGR (gene 5241) [8]; in assay [4]; in assay [5]) was inactive. The AC50 with PGR (gene 5241) [1] is 63 µM (active); in [2], 66.2 µM (active); in the assay with PGR (gene 5241) [6], 33.8 µM (active).

As to `CC(C)(c1ccccc1)c1ccc(O)c(C(C)(C)c2ccccc2)c1`, in the assay with THRA (gene 7067), the result was inactive.

Consider `NNC(=S)NN`, for which the outcome (in assay [9]; in the assay with THRA (gene 7067)) was inactive.

Take `C=C(C)C(=O)[O][Sn]([CH2]CCC)([CH2]CCC)[CH2]CCC`: the outcome in the assay with THRA (gene 7067) was inactive.

Consider `C[C@]12CC[C@H](O)CC1=CC[C@@H]1[C@@H]2CC[C@]2(C)C(=O)CC[C@@H]12`, for which, in the assay with PGR (gene 5241) [1], the AC50 is 16.1 µM (active). For the same molecule, the call (in assay [2]; in assay [3]; with PGR (gene 5241) [6]; in [4]; in assay [5]) was inactive.

For `Oc1ccc(-c2ccccc2)cc1`, the AC50 in the assay with PGR (gene 5241) [1] is 29.5 µM (active); in the assay with PGR (gene 5241) [6] it was 33 µM (active). Besides, the molecule was called inactive in assay [2], in assay [3] and in assay [4].
